Assay outcomes from PubChem BioAssay.
Only a selection was taken, and hits are over-represented in it overall.
NPSR antag = blocks cAMP signaling of the human neuropeptide S receptor; 1% of 220,000 active; Q6W5P4; AID 1461; Potency, µM (doses to about 38.3 µM), for the others: top-dose activity change, negative = inhibition, usual class: inhibitors; CHO-NPSR cells, cAMP TR-FRET, antagonist mode; note: nearly all actives have a fitted effect of over 50% in size
Target sequence (Q6W5P4 whole entry, looked up): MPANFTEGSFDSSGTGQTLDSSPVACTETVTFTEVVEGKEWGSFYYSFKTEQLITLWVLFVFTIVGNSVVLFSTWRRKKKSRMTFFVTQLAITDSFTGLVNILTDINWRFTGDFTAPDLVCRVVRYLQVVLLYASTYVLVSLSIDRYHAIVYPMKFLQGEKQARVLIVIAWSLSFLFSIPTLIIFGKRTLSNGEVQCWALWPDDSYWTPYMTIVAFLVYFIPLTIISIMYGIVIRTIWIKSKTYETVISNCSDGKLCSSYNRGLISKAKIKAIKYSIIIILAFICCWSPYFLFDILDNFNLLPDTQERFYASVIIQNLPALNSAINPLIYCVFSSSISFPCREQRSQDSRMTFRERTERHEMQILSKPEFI
ERK EGF inh = blocks ERK signaling stimulated by EGF | 0.41% of 130,000 active | HEK293-V1b, EGF-stimulated phospho-ERK AlphaScreen | Potency, µM (top dose mostly 11.5 µM), inactives show at the top dose activity change, negative = inhibition, usual class: inhibitors;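 note: plate controls were stimulated vehicle wells for no effect and unstimulated vehicle basal for full effect; nearly all actives have a fitted effect of over 55% in size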
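EGF-stimulated (25 nM, 5 min) phospho-ERK in HEK293 cells stably expressing V1b, cells pretreated 30 min with compound at 37C. Homogeneous AlphaScreen read on lysates.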
* marks the source's active call; other numbers are inactive results; u = inconclusive; x = no result given; [ ] = another dose, or the depositor's remark. Calls come from the whole dose curve; as a rule, active = well fitted curve in the direction sought with a large enough effect; inconclusive = small, poorly fitted or top-dose-only effect, or another doubt; inactive = no such curve, though single readings can be large; an effect the other way counts as inactive or inconclusive. Unless noted, % is set by controls: 0 for no effect and ±100 for the full control effect; potency is the fitted concentration of half-maximal effect.

SMILES	NPSR antag	ERK EGF inh
COc1ccc(Oc2ncc3nc(C)c(=O)n(Cc4ccc(F)cc4)c3n2)cc1	x	0.8%
CC1=CC(=O)C2=C(C)C[C@H](OC(=O)Cc3ccccc3)C3[C@H](OC(=O)[C@H]3C)C12 (some centres not stated)	x	-6.4%
COc1ccc(C(=O)Nc2sc3c(c2C#N)CCN(C(C)=O)C3)cc1	0.8%	5.7%
CCSc1cnn(-c2ccccc2)c(=O)c1SCC	12.6µM*	x
CCCCSc1nc2c(cnn2-c2ccccc2)c(=O)n1N	-15.8%	-4.9%
CCn1c(N)nc2c1c(=O)n(C)c(=O)n2C	-2.3%[46.1 µM]	x
COc1cc2c(cc1OC)C(c1c[nH]c3ccccc13)NCC2 (configuration not stated)	x	-6.5%
COc1cccc2sc(Nc3nc(-c4ccccn4)cs3)nc12	1µM*	x
O=c1c2oc3ccccc3c2[nH]c(=S)n1-c1ccc(F)cc1	10µM*	6.3%
COC(=O)CC1[C@@]2(C)C[C@]34OC5(C)OC6(C7CC(=O)OC(c8ccoc8)[C@]7(C)CCC6(O5)[C@]13C)C(OC(C)=O)[C@]4(OC(C)=O)C2OC(C)=O (some centres not stated)	x	19.3%
O=C(COc1ccccc1[N+](=O)[O-])Nc1ccc(NC(=O)c2cc3ccccc3o2)cc1	29.1%	14.4%
CCCCC[C@H](O)/C=C/[C@H]1OC(O)C[C@H](O)[C@@H]1C/C=C\CC(=O)O (some centres not stated)	x	-3.8%
Nc1c(S(=O)(=O)c2cccs2)c2nc3ccccc3nc2n1/N=C/c1cccc(O)c1	7.94µM*	x
CN(C)c1ccc(NC2=C(Cl)C(=O)c3ccccc3C2=O)cc1	u	14.1µM*
COc1c(C=O)c(=O)[nH]c2c(OC)cccc12	x	-7.5%
C=CCCCCCCCCCCCc1ccco1	x	7.7%
O=c1cc(CN2CCN(c3ccccc3)CC2)c2cc(O)c(-c3ccccc3)cc2o1	-10.7%[46.1 µM]	x
COc1cccc(NCc2cc(=O)oc3cc(-c4ccccc4)c(O)cc23)c1	0.9%	28.2µM*
CN(C)c1ccc(/C=C/C(=O)c2cc(Cl)ccc2O)cc1	5.0%[7.67 µM]	14.1µM*
O=C1CCCC1C(O)c1ccc2ccccc2c1 (configuration not stated)	x	11.6%
Cc1ccc(C(O)C2=CCCC2=O)cc1 (configuration not stated)	x	1.2%
CC[C@@](N)(C(=O)O)c1ccc(C(=O)O)cc1	x	-8.0%
COc1cccc2sc(NNC(=O)COc3ccccc3)nc12	7.2%	0.4%
CC[n+]1ccc(/C=C/c2ccc(N(C)C)cc2)c2ccccc21	u	14.1µM*
COc1ccc(-c2cn[nH]c2-c2ccc(OCc3ccc([N+](=O)[O-])cc3)cc2O)cc1OC	-43.6%	u
SMILES	NPSR antag	ERK EGF inh
CCc1cc2cc3c(cc2nc1SCC(=O)Nc1nccs1)OCO3	10µM*	x
C/C(=N\NC(=S)NC1CCCCC1)c1c(F)cccc1F	1µM*	0.6%
c1ccc(-c2nc(-c3cccc4ccccc34)c(Nc3ccc4ccccc4c3)o2)cc1	x	-0.4%
NC(Cc1cnc[nH]1)C(=O)Nc1ccc2ccccc2c1 (configuration not stated)	x	16.5%
O=C(Nc1ccc2cn[nH]c2c1)c1c(Cl)cccc1Cl	-9.5%[46.1 µM]	-8.8%
O=C(Nc1ccc2c(c1)CCC2)C1CCN(c2c3c(nc4ncnn24)CCC3)CC1	-5.7%[46.1 µM]	x
COc1ccc(NC(=O)N2CCCC3(CCN(S(C)(=O)=O)CC3)C2)cc1	x	0.4%
CN(C)c1ccc(/C=C/c2cc[n+]([O-])cc2)cc1	-16.0%[46.1 µM]	x
O=C(O)CCN1C(=O)/C(=C\c2ccc(-c3nc4ccccc4s3)o2)SC1=S	12.6µM*	x
CC(C)=CCC/C(C)=C/CC/C(C)=C/CSCC(=O)O	x	14.9%
COc1cc2c(cc1OC)C(c1ccc(Cl)cc1)=NCC2	-17.4%	-1.4%[57.5 µM]
O=C(c1ccco1)N1CCC2(CCCN(c3ncccn3)C2)CC1	x	9.7%
CCC1=C2CC[C@H]3C(=O)N(c4ccccc4)C(=O)[C@H]3[C@H]2[C@@]2(C)C(=O)N(Cc3ccccc3)C(=O)N2C1=O	x	7.1%
CS(=O)(=O)c1ncc(Cl)c(C(=O)Nc2ccc3ccccc3c2)n1	10µM*	-1.5%
CO[C@@H](CCOCc1ccccc1)C[C@H]1O[C@H](C(=O)OC(C)C)C=C[C@@H]1C	x	-10.6%
CC(=O)Oc1ccc(N2C(=O)C3C4C=CC(CO)(O4)C3C2=O)cc1 (configuration not stated)	-11.6%[46.1 µM]	x
O=C(NC1=C(Nc2ccc(Cl)cc2)C(=O)c2ccccc2C1=O)c1ccccc1	-5.9%	u
CCSc1nnc(NC(=O)c2ccc3ccccc3n2)s1	7.94µM*	x
CN(C)/C=C1/C(=O)N(c2ccc([N+](=O)[O-])cc2)N=C1c1ccccc1	-32.3%	-5.7%
COc1cc(C(=O)O/N=C2/C=C(C)C(=O)C=C2C)cc(OC)c1OC	-31.3%	-4.7%
O=C(Oc1cccc2cccnc12)c1ccco1	-5.5%[46.1 µM]	4.8%
CCOC(=O)C1=C(c2ccccc2)N=c2s/c(=C\c3ccc(O)cc3)c(=O)n2C1c1cccs1 (configuration not stated)	10µM*	x
COc1cc2c(cc1OC)C(c1ccc(-c3ccc(Cl)cc3Cl)o1)=NCC2	7.94µM*	x
O=C1C(Cl)=C(Nc2ccc3cn[nH]c3c2)C(=O)c2ccccc21	6.31µM*	15.8µM*
Cc1cccc(CN2C(=O)N/C(=C/c3ccc(C)s3)C2=O)c1	-11.0%[46.1 µM]	x
SMILES	NPSR antag	ERK EGF inh
COc1ncc2nc(C)c(=O)n(CCC#N)c2n1	x	-9.7%
Cc1ccc2nc(/C(C#N)=C\c3ccc([N+](=O)[O-])o3)[nH]c2c1	10µM*	x
CC1=CC(=O)OC1Cc1ccc2ccccc2n1 (configuration not stated)	x	2.2%
O=C(COc1ccc(/C=N/NC(=O)c2cc3ccccc3o2)cc1Br)Nc1ccccc1	10µM*	x
CC(C)CN1CC[C@@]2(CCCN(C(=O)c3cc(C(F)(F)F)cc(C(F)(F)F)c3)C2)C1	x	-4.2%
CC(=O)Oc1cc(OC(C)=O)c2c(=O)cc(-c3ccc(OC(C)=O)c(OC(C)=O)c3)oc2c1	x	9.2%
N[C@@H](CSS(=O)(=O)O)C(=O)O	x	-28.8%
COCC(=O)N1CCC[C@@]2(CCN(c3ccccn3)C2)C1	x	-1.1%
CC(=O)Nc1ccc(NC2=C(Cl)C(=O)c3ccccc3C2=O)cc1	10µM*	22.0%
COC(=O)NC(/C=C/c1ccccc1)C(C(C)=O)C(=O)OC (configuration not stated)	x	0.0%
COc1cc(/C=C\C(=O)N2CCC=CC2=O)cc(OC)c1OC	x	7.5%[25.7 µM]
O=c1oc2cc(O)ccc2c2ccccc12	5.01µM*	x
COc1ccc(-c2nc(-c3ccccn3)ncc2S(C)(=O)=O)cc1	2.5%	-0.6%
COC(=O)CSc1nc(N)c2c3c(sc2n1)C(c1ccccc1)SC(c1ccccc1)C3 (configuration not stated)	12.6µM*	0.4%
Cc1[nH]c2ccccc2c1N=Nc1ccc(F)cc1	u	2.1%
NC(=O)C1=CN(C2OC(COP(=O)(O)OP(=O)(O)OC[C@H]3O[C@@H](n4cnc5c(N)ncnc54)[C@H](OP(=O)(O)O)[C@H]3O)C(O)C2O)C=CC1 (some centres not stated)	8.8%[46.1 µM]	13.1%
COC(=O)[C@H](Cc1ccccc1)NC(=O)O[C@@H]1Cc2cc(OC)ccc2O[C@H]1c1cccc(OC)c1	x	-7.7%
CC(=O)N1CCc2c(sc(NC(=O)c3ccc([N+](=O)[O-])o3)c2C#N)C1	2.51µM*	-0.2%
Cc1cnc(CNc2ncncc2-c2ccccc2C(F)(F)F)cn1	x	13.2%
N[C@H](Cn1ccc(=O)n(Cc2ccccc2C(=O)O)c1=O)C(=O)O	x	-8.4%
CC1(OC(=O)c2cnc3ccccc3n2)C(=O)C=C2C=C(c3ccsc3)OC=C2C1=O (configuration not stated)	x	-11.8%
